15-hLO-2 inh = qHTS Assay for Inhibitors of 15-hLO-2 (15-human lipoxygenase 2); Polyunsaturated fatty acid lipoxygenase ALOX15B (Homo sapiens), O15296; purified 15hLO-2, xylenol orange hydroperoxide absorbance; Potency, µM (highest dose often 57.1 µM), inactives show at the top dose activity change, negative = inhibition, actives largely listed as inhibitors; hit rate 0.56% among 110,000; AID 881, 2007; further: potency means the concentration at half of the fitted maximal effect; nearly all actives have a fitted effect of over 60% in size
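Purified human 15hLO-2 (50 nM) preincubated 15 min with compound, then 45 uM arachidonic acid for 90 min at RT in 25 mM Hepes pH 7.5, 0.01% Triton X-100. Hydroperoxide detected by Fe-xylenol orange; 573/405 nm absorbance ratio.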
IMPase Li cell = qHTS Assay for Identifying the Cell-Membrane Permeable IMPase Inhibitors: Potentiation with Lithium. hit rate 0.35% among 210,000. Potency, µM (series often up to 59.4 µM), for the others: top-dose activity, negative = IMPase inhibition, usual class: inhibitors. CHO-M1 cells, IP1 TR-FRET (IP-One), carbachol + lithium;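 further: IP1 builds up when IMPase is blocked and the TR-FRET signal falls; potency means the concentration at half of the fitted maximal effect; plate controls were basal vehicle for no effect and high inhibitor control for full effect; nearly all actives have a fitted effect of over 50% in size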
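CHO-M1, 2000 cells/well, 16–30 h culture; cpd + low Li+, 30 min 37C; lysis with d2-IP1/Eu-anti-IP1 Ab, 10 min RT; TR-FRET 665/620 ratio and 620 channel; AC50 via Hill.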
IMPase cell inh = qHTS Assay for Identifying the Cell-Membrane Permeable IMPase Inhibitors. CHO-M1 cells, IP1 accumulation, HTRF TR-FRET ratio. inhibition (IP1 accumulation), % at 46.1 µM. 120,000 tested, under 10 active. AID 901, 2007; active means well fitted curve in the direction sought with a large enough effect in the signal ratio, not every such curve was filed as active; inconclusive means small, poorly fitted or top-dose-only effect, or a change in a side signal; inactive means no such curve, though single readings can be large or run the other way; the % refers to the signal ratio;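 further: cells stimulated with carbachol in lithium chloride buffer; plate controls were DMSO basal wells for no effect and reference inhibitor wells for full effect; higher means more IMPase inhibition seen as more IP1 and lower FRET ratio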
Target sequence (P97697 whole entry, looked up): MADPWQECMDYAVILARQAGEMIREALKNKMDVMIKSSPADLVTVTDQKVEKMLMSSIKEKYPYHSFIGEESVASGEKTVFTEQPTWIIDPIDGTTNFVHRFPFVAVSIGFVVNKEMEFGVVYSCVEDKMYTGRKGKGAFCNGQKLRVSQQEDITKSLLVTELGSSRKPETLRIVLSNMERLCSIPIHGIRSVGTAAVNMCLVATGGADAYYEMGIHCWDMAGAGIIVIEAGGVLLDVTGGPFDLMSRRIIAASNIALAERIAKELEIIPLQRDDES
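Carbachol-driven Gq signalling in CHO-M1 cells (2000/well) generates IP1. Compounds that block IMPase raise IP1 and so reduce the FRET signal from Eu-anti-IP1 and d2-IP1 after a 10 min room-temperature lysis.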
12-hLO inh = qHTS Assay for Inhibitors of 12-hLO (12-human lipoxygenase); purified 12-hLO, xylenol orange hydroperoxide absorbance; Potency, µM (titrated, usually from 57.1 µM), for the others: top-dose activity change, negative = inhibition, usual class: inhibitors; hit rate 0.12% among 150,000; AID 1452, 2008; further: potency means the concentration at half of the fitted maximal effect; nearly all actives have a fitted effect of over 55% in size
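Hydroperoxide output read as Fe(III)-xylenol orange absorbance, 573-to-405 nm ratio, after 30 min reaction with 40 uM arachidonic acid. Enzyme: 150 nM purified human 12hLO, 15 min compound preincubation; 25 mM Hepes pH 7.0, room temperature.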
Active calls of the source: *; ? = inconclusive; · = not tested or not shown; ! = repeats disagree; [ ] = dose if it differs, or a comment. Most compounds without a hit are left out; they make up all but 0.57% or so of the library. Unless noted, the call rests on the fitted dose curve; in most records, active means well fitted curve in the direction sought with a large enough effect; inconclusive means small, poorly fitted or top-dose-only effect, or another doubt; inactive means no such curve, though single readings can be large; an effect the other way counts as inactive or inconclusive. Unless noted, on the % scale 0 is the no-effect control and ±100 the full control effect.

SMILES	15-hLO-2 inh	IMPase Li cell	IMPase cell inh	12-hLO inh
N#CCCn1c(=O)c(-c2ccccc2)nc2cnc(OCc3ccccc3)nc21	-1%	11µM*	·	-7%
COCCNC(=O)c1cc(-c2cccnc2)nc2ccc(Br)cc12	13%	11µM*	-19	7%
Fc1ccc(C2CC(c3ccco3)=NN2c2ccccc2)cc1 (stereo unspecified)	?	-1%[38.3 µM]	-16	?
Cc1cc(C(N)=O)c2cc(Br)ccc2n1	4%	11%[38.3 µM]	-8	5%
CC1(OC(=O)C2CCCC2)C(=O)C=C2C=C(c3ccsc3)N(c3ccc(CO)cc3)C=C2C1=O (stereo unspecified)	·	11%	·	0%[11.4 µM]
CC(C)C1=Nc2cccc3cccc(c23)N1	10µM*	18%[38.3 µM]	7	-3%
COC(=O)[C@H](COC(C)(C)C)NC(=O)O[C@@H]1Cc2cc(OC)ccc2O[C@H]1c1cccc(OC)c1	·	26%	·	·
O=C(O)[C@H](C1NCCS1)N1C(=O)c2ccccc2C1=O (stereo partly specified)	·	2%	·	·
COCCN(CCOC)C(=O)c1ccc(Cc2nc3ccccc3[nH]2)cc1	·	·	·	-6%
COCCn1c(=NC(=O)c2cc(-c3cccs3)nc3ccccc23)sc2cc(S(N)(=O)=O)ccc21	·	-8%	·	-5%
CCCSC1=N/C(=C\C=C\c2ccco2)C(=O)S1	25µM*	-18%[38.3 µM]	-2	?
CCOC(=O)c1sc2nc(COC(=O)c3c(F)cccc3F)[nH]c(=O)c2c1C	·	-2%	·	·
Cc1cccc(C)c1NC(=O)CN1C(=O)S/C(=C\c2cccn2-c2cccc(C(=O)O)c2)C1=O	?	-11%[38.3 µM]	-12	-8%
COc1ccc2cc(-c3cc(C(=O)O)c4ccccc4n3)ccc2c1	?	10µM*	-13	-5%
C/C(=N\Nc1nc2ccccc2s1)c1cccs1	·	-4%	·	13µM*
O[Si@](CCCN1CCCCC1)(c1ccc(F)cc1)C1CCCCC1	35%	·	14	13%
COc1cccc2cc(C(=O)NCc3ccco3)c(=O)oc12	·	11µM*	·	0%
C/C=C/C(=O)Nc1nnc(-c2ccccc2C)s1	·	10µM*	·	·
C[C@@H]1C(=O)N(C)C(=O)c2nc[nH]c21	3%	·	-1	-4%
CCOc1ccc(C(=O)NC(=S)NC2CCCC2)cc1[N+](=O)[O-]	·	3%	·	28µM*
Cc1cccc(NC(=O)c2cc3c([nH]c4ccccc43)c(C)n2)c1C	·	-2%	3	4%
CCn1c(=S)[nH]c2c(c1=O)C(C)(C)Cc1ccccc1-2	·	4.5µM*	·	·
CN1[C@@H]2CC[C@H]1CC(OC(=O)[C@@H](CO)c1ccccc1)C2 (stereo partly specified)	4%[25.6 µM]	·	·	-1%[25.6 µM]
CC(=O)CSc1nc(-c2cccs2)c(C#N)c(=O)[nH]1	·	7.9µM*	·	·
Cc1cc(=O)oc2cc(NC(=O)c3cc4ccccc4o3)ccc12	?	2µM*	-2	-7%
SMILES	15-hLO-2 inh	IMPase Li cell	IMPase cell inh	12-hLO inh
O=C(C1=C(O)C(=O)N(CCc2ccccc2)C1c1cccs1)c1ccco1 (stereo unspecified)	·	-22%	·	·
CCCCCC(=O)Nc1cc2[nH]c(=O)cc(COC)c2cc1C	·	11µM*	5	6%
O=C(OCn1ncc(Br)c(Br)c1=O)c1c(F)cccc1F	-1%	8.9µM*	-25	-4%
COc1cc(N=c2ssnc2Cl)c(OC)cc1Cl	25µM*	8%[38.3 µM]	9	20µM*
Cc1ccc2nc(-c3ccc(NC(=O)CCS(=O)(=O)c4ccccc4)cc3)sc2c1	·	13µM*	-12	-3%
Oc1ccc(NCc2ccccc2OCc2ccccc2F)cc1	13µM*	11%[38.3 µM]	15	?
O=C(O)CCCCn1cnc2c(=S)nc[nH]c21	6%[11.4 µM]	-2%	·	0%[11.4 µM]
Clc1ccc(N2CCN(c3ncnc4c3oc3ccccc34)CC2)cc1	-7%	10µM*	-22	1%
COc1cccc(Cn2nnc(C(=O)Nc3ccc(C)cc3)c2N)c1	-1%	?	2	5%
COc1ccc(C(=O)Nc2cccc(C)c2)cc1S(=O)(=O)N1CCOCC1	-2%	35%[38.3 µM]	-4	-4%
CCc1cccc(C)c1NC(=O)CSc1nc2ccc(N3C(=O)c4ccccc4C3=O)cc2s1	?	16µM*	-8	-5%
CN(C)C1C(=O)C(C(N)=O)C(=O)C2(O)C(=O)C3C(=O)c4c(O)ccc(Cl)c4C(O)C3CC12 (stereo unspecified)	-1%[0.0915 µM]	10µM*	·	-2%[0.00818 µM]
COc1ccccc1-c1nnc(NC(=O)OCC(C)C)s1	6%	11µM*	-14	-4%
COc1ccc(Br)cc1C(=O)Nc1ccc(C(=O)NCC(C)C)cc1	·	8%	·	·
C=CCOc1cccc(C2C(C(=O)c3ccco3)=C(O)C(=O)N2Cc2ccncc2)c1 (stereo unspecified)	-8%	5%[38.3 µM]	-17	-10%
FC(F)(F)c1cc(CO[C@@H]2CCCN[C@H]2c2ccccc2)cc(C(F)(F)F)c1	33%	·	2	-2%
COc1ccc(-n2cc(-c3ccc(Br)cc3)[nH]c2=S)cc1	·	11µM*	·	·
CCCCCCCCCCCCCCCCCCNC(=O)OC[C@@H](COP(=O)([O-])OCC[n+]1ccsc1)OC	-23%	·	1	2%
Cc1ccc(C)c(NNC(N)=S)c1	·	1%	·	·
CCOc1ccc(CCNC(=O)c2ccc(Nc3nc4ccccc4n4nnnc34)cc2)cc1OCC	·	·	7	·
Cc1cc(Cl)ccc1N=c1ssnc1Cl	?	4%[38.3 µM]	3	-23%
Cc1ccc(N=c2ssnc2Cl)cc1	?	-12%[38.3 µM]	?	28µM*
OCCN(CCO)c1nc(N2CCCCC2)c2nc(N(CCO)CCO)nc(N3CCCCC3)c2n1	20µM*!	?	-17	-2%
CCOC(=O)Cc1csc(NC(=O)c2sc3nc4ccc(CC)cc4cc3c2N)n1	-28%	?	-25	10µM*
NC(=S)c1ccc[n+]([C@@H]2O[C@@H](COP(=O)([O-])OP(=O)(O)OC[C@@H]3O[C@@H](n4cnc5c(N)ncnc54)[C@@H](OP(=O)(O)O)[C@H]3O)[C@@H](O)[C@H]2O)c1	11%	·	-5	-9%
COCCOC(=O)c1c(C)nc(SCC(=O)Nc2ccc(OC)cc2)c(C#N)c1-c1ccco1	-7%	15%[38.3 µM]	5	8%
CC(C)(C)C(=O)[C@H]([C@@H](c1ccccc1)N1CCOCC1)N1CCOCC1	-3%[11.4 µM]	·	·	2%[11.4 µM]
C[C@H](N)C(=O)OC(C)(C)Cc1ccc(Cl)cc1	36%	·	-4	-4%
CCOC(=O)Cc1csc(NC(=O)c2sc3nc4cc(C)ccc4cc3c2N)n1	·	-14%	-5	-12%
